From PubChem BioAssay (EPA / NIEHS)
Inconclusive results are not listed. Activity calls are given as the source filed them. The calls were made as follows, unless noted: active = hit-call score of the fitted dose curve at least 0.9, where 1 is the maximum; inactive = score below 0.9.

Experiments:
[1] = read-out: Macrophage colony-stimulating factor (MCSF), CSF1 (gene 1435); experiment: BSK_LPS_MCSF: BioMAP Diversity Plus: LPS Assay for Macrophage colony-stimulating factor (MCSF) Biomarker Activity (AID 2283083); settings: primary human HUVEC with PBMC; actives raise or lower the signal
Method in brief: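 Compound is added to a human vascular primary co-culture of umbilical vein endothelium and blood mononuclear cells. After 24 h, M-CSF is quantified by ELISA. Signal changes are fitted in both directions against DMSO.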

[2] = read-out: Tissue Factor, F3 (gene 2152); experiment: BSK_LPS_TissueFactor: BioMAP Diversity Plus: LPS Assay for Tissue Factor Biomarker Activity (AID 2283084); settings: primary human HUVEC with PBMC; actives raise or lower the signal
Method in brief: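 In this co-culture system of umbilical vein endothelium with PBMC, stimulated with LPS, cell-surface CD142 is detected by ELISA at 24 h. Endpoint values derive from bidirectional fitting, DMSO serving as baseline.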

[3] = read-out: Tumor necrosis factor (Homo sapiens) (UniProt P01375); experiment: BSK_LPS_TNFa: BioMAP Diversity Plus: LPS Assay for Tumour Necrosis Factor alpha (TNFa) Biomarker Activity (AID 2283085); settings: primary human HUVEC with PBMC; actives raise or lower the signal
Method in brief: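 HUVEC/PBMC co-culture, LPS-stimulated; 24 h post-dose; TNFa by ELISA; gain or loss of signal fitted bidirectionally vs DMSO baseline.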

[4] = read-out: Vascular cell adhesion molecule 1 (VCAM1), VCAM1 (gene 7412); experiment: BSK_LPS_VCAM1: BioMAP Diversity Plus: LPS Assay for Vascular cell adhesion molecule 1 (VCAM1) Biomarker Activity (AID 2283086); settings: primary human HUVEC with PBMC; actives raise or lower the signal
Method in brief: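 ELISA read-out of VCAM-1 at 24 h post-dosing in an LPS-driven HUVEC/PBMC primary human co-culture; gain or loss of signal fitted bidirectionally against DMSO baseline. Cytotoxicity tracked in parallel cultures by SRB total-protein staining.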

[5] = read-out: CD38, CD38 (gene 952); experiment: BSK_SAg_CD38: BioMAP Diversity Plus: SAg Assay for CD38 Biomarker Activity (AID 2283087); settings: primary human HUVEC with PBMC; actives raise or lower the signal
Method in brief: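 Measures CD38 on a human endothelial/PBMC co-culture driven by SEB and TSST-1, 24 h after compound exposure, using ELISA with fluorescence detection; DMSO defines baseline for bidirectional curve fitting.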

[6] = read-out: CD40, CD40 (gene 958); experiment: BSK_SAg_CD40: BioMAP Diversity Plus: SAg Assay for CD40 Biomarker Activity (AID 2283088); settings: primary human HUVEC with PBMC; actives raise or lower the signal
Method in brief: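 Fluorescence ELISA read-out of CD40 from umbilical vein endothelium plus peripheral blood mononuclear cells, sampled 24 h after dosing. Values come from bidirectional curve fitting with DMSO as baseline.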

[7] = read-out: CD69, CD69 (gene 969); experiment: BSK_SAg_CD69: BioMAP Diversity Plus: SAg Assay for CD69 Biomarker Activity (AID 2283089); settings: primary human HUVEC with PBMC; actives raise or lower the signal
Method in brief: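 Values derive from bidirectional fitting relative to DMSO vehicle. Cells: umbilical vein endothelium plus peripheral blood mononuclear cells, treated 24 h before fluorescent ELISA for CD69.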

[8] = read-out: E-selectin (Homo sapiens) (UniProt P16581); experiment: BSK_SAg_Eselectin: BioMAP Diversity Plus: SAg Assay for Eselectin Biomarker Activity (AID 2283091); settings: primary human HUVEC with PBMC; actives raise or lower the signal
Method in brief: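 Primary human endothelial cells and peripheral blood mononuclear cells were co-cultured and exposed to chemical for 24 hours. E-selectin levels were then quantified by ELISA, with bidirectional curve fitting normalised to DMSO controls.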

[9] = read-out: Monokine induced gamma interferon (MIG), CXCL9 (gene 4283); experiment: BSK_SAg_MIG: BioMAP Diversity Plus: SAg Assay for Monokine induced gamma interferon (MIG) Biomarker Activity (AID 2283092); settings: primary human HUVEC with PBMC; actives raise or lower the signal
Method in brief: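 Values reflect bidirectional fitting of ELISA-measured MIG against DMSO vehicle, taken 24 h after dosing of a co-culture of human umbilical vein endothelial cells and peripheral blood mononuclear cells.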

[10] = BSK_SAg_PBMCCytotoxicity: PBMC Cytotoxicity Assessment in the BioMAP Diversity Plus: SAg Assay (AID 2283093); settings: primary human HUVEC with PBMC;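 also: fitted both ways against DMSO so a hit may be loss or gain of signal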
Method in brief: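 PBMC viability by Alamar Blue reduction, fluorescence read at 546/580 nm after 6 h dye exposure. Cells were dosed 1 h before SEB plus TSST-1 activation (20 ng/mL final each), then held 90 h; endothelial/PBMC human co-culture.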

[11] = read-out: Interleukin-8 (IL8), CXCL8 (gene 3576); experiment: BSK_SAg_IL8: BioMAP Diversity Plus: SAg Assay for Interleukin-8 (IL8) Biomarker Activity (AID 2283094); settings: primary human HUVEC with PBMC; actives raise or lower the signal
Method in brief: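 HUVEC/PBMC co-culture, 24 h post-dose; IL-8 by ELISA. Gain or loss of signal fitted bidirectionally vs DMSO baseline.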

[12] = BSK_SAg_Proliferation: Cell Proliferation Assessment in the BioMAP Diversity Plus: SAg Assay (AID 2283095); settings: primary human HUVEC with PBMC;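 also: relative cell number as total protein by SRB absorbance in sub-confluent culture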
Method in brief: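 HUVEC/PBMC co-culture, 96-well. TCA-fixed (10%), 0.1% SRB stain, A560 at 96 h. Protein content used as viability readout; bidirectional fitting vs DMSO control.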

[13] = BSK_SAg_SRB: Viability Assessment in the BioMAP Diversity Plus: SAg Assay (AID 2283096); settings: primary human HUVEC with PBMC;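 also: cells read one day after compound addition; hits may be either gain or loss of signal compared with DMSO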
Method in brief: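 Compounds were added to a human vascular co-culture of umbilical vein endothelium and PBMC. After 24 h, parallel cultures were fixed with 10% TCA, stained with 0.1% sulforhodamine B and read at 560 nm. Gain or loss of signal was fitted relative to DMSO.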

[14] = read-out: Monocyte Chemoattractant Protein-1 (MCP1), CCL2 (gene 6347); experiment: BSK_SAg_MCP1: BioMAP Diversity Plus: SAg Assay for Monocyte Chemoattractant Protein-1 (MCP1) Biomarker Activity (AID 2283090); settings: primary human HUVEC with PBMC; actives raise or lower the signal
Method in brief: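 Values derive from bidirectional fitting of ELISA-measured MCP1 against DMSO controls. Readings were taken 24 h after dosing human vascular endothelial cells co-cultured with peripheral blood mononuclear cells under superantigen stimulation.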

[15] = target: human CYP1A1, CYP1A1 (gene 1543) (UniProt P04798); experiment: NVS_ADME_hCYP1A1: NovaScreen (NVS) CYP450-related Enzyme Activity (ADME) Assay for human CYP1A1 (AID 2283100; active = hit-call score of the fitted dose curve at least 0.9, where 1 is the maximum)
Method in brief: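 Compounds first went through duplicate single-concentration testing at 10 uM against purified CYP1A1. Those passing a threshold such as 30% inhibition entered singleton dose-response, highest concentration 20 uM. Signal was fluorescence measured after 1 hour.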

[16] = target: human CYP2A6, CYP2A6 (gene 1548) (UniProt P11509); experiment: NVS_ADME_hCYP2A6: NovaScreen (NVS) CYP450-related Enzyme Activity (ADME) Assay for human CYP2A6 (AID 2283099; active = hit-call score of the fitted dose curve at least 0.9, where 1 is the maximum)
Method in brief: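 Recombinant human CYP2A6 from insect cells was incubated with chemical for 0.5 h and activity read by fluorescence. Single-concentration duplicates at 10 uM preceded concentration-response testing to 20 uM, with activity referenced to acetonitrile.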

[17] = target: human CYP1A2, CYP1A2 (gene 1544) (UniProt P05177); experiment: NVS_ADME_hCYP1A2: NovaScreen (NVS) CYP450-related Enzyme Activity (ADME) Assay for human CYP1A2 (AID 2283102; active = hit-call score of the fitted dose curve at least 0.9, where 1 is the maximum;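 as to AC50: fluorescence from turnover of a fluorogenic substrate by recombinant insect-cell CYP1A2; potency for inhibition since loss of fluorescence marks reduced CYP1A2 activity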)
Method in brief: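 Compounds were tested at 10 uM in duplicate against recombinant CYP1A2 produced in insect cells. Enzyme activity was measured by fluorescence 0.5 h after dosing, with loss of signal versus acetonitrile control. Active compounds were re-tested in concentration series.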

[18] = target: human CYP2B6, CYP2B6 (gene 1555) (UniProt P20813); experiment: NVS_ADME_hCYP2B6: NovaScreen (NVS) CYP450-related Enzyme Activity (ADME) Assay for human CYP2B6 (AID 2283101; active = hit-call score of the fitted dose curve at least 0.9, where 1 is the maximum)
Method in brief: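 Compounds were first screened in duplicate at 10 uM against recombinant enzyme, with the fluorescent product measured after 1 hour. Active compounds were retested over a concentration series. Loss of fluorescence versus acetonitrile control was scored as reduced enzyme activity.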

Sequence of E-selectin (Homo sapiens) (P16581 whole entry, looked up): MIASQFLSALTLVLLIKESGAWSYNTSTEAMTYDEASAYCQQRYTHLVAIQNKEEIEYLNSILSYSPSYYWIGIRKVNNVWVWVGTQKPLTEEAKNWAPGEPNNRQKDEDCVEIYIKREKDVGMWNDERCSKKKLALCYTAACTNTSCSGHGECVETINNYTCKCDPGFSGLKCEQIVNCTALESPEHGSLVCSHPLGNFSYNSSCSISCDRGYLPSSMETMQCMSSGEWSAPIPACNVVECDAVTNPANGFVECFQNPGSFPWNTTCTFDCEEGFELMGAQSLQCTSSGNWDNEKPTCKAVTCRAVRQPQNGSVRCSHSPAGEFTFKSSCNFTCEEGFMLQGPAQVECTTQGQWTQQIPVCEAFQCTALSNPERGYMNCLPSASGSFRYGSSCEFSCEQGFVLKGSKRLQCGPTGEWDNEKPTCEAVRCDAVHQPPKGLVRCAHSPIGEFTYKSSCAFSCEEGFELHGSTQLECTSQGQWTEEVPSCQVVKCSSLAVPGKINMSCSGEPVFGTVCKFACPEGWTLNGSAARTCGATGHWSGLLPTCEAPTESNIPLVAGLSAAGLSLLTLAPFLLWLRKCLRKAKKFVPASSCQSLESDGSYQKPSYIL
Sequence of Tumor necrosis factor (Homo sapiens) (P01375 whole entry, looked up): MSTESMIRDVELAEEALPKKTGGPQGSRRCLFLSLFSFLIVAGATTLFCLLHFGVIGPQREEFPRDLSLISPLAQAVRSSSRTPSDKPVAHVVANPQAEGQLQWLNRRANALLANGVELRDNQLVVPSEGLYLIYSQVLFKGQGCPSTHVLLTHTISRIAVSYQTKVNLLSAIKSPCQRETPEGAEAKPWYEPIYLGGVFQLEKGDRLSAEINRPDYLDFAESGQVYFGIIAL
Sequence of human CYP1A2, CYP1A2 (gene 1544) (P05177 whole entry, looked up): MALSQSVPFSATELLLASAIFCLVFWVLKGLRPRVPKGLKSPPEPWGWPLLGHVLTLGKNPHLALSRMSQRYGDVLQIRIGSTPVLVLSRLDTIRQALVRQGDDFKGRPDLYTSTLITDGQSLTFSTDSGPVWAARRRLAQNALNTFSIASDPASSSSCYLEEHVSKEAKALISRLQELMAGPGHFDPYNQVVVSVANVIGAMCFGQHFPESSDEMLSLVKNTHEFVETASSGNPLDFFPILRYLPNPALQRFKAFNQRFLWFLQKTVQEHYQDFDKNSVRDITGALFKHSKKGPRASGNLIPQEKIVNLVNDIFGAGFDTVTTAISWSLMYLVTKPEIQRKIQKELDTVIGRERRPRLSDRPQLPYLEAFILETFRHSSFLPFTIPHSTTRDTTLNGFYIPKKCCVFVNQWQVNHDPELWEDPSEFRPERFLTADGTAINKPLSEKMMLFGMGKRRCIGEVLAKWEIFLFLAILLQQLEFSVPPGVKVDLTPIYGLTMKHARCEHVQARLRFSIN
Sequence of human CYP2A6, CYP2A6 (gene 1548) (P11509 whole entry, looked up): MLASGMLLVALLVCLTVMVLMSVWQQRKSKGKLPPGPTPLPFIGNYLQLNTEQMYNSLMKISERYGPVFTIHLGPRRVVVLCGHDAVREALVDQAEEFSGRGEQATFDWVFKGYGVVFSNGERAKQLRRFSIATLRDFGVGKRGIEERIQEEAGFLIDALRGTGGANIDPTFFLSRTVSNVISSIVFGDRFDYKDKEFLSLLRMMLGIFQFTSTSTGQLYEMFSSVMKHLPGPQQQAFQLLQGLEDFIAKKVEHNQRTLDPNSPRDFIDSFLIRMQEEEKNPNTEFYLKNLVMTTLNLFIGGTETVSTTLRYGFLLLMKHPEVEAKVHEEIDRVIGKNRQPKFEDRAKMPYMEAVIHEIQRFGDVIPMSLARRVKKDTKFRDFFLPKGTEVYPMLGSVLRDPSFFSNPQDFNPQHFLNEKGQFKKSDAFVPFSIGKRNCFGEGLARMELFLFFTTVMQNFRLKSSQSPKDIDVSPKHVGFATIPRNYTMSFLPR
Sequence of human CYP2B6, CYP2B6 (gene 1555) (P20813 whole entry, looked up): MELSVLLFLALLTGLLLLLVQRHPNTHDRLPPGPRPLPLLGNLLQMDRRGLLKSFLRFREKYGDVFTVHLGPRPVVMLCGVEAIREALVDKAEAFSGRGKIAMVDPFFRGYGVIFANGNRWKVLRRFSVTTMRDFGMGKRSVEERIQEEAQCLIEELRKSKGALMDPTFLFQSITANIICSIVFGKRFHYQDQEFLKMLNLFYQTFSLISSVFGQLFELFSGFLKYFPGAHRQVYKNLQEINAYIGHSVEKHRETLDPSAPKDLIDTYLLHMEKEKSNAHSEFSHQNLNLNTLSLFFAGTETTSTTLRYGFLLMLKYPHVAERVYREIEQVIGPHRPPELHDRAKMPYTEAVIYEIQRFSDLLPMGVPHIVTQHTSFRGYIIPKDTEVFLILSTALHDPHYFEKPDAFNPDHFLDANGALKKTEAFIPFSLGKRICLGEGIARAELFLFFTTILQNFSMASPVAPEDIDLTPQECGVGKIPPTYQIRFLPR
Sequence of human CYP1A1, CYP1A1 (gene 1543) (P04798 whole entry, looked up): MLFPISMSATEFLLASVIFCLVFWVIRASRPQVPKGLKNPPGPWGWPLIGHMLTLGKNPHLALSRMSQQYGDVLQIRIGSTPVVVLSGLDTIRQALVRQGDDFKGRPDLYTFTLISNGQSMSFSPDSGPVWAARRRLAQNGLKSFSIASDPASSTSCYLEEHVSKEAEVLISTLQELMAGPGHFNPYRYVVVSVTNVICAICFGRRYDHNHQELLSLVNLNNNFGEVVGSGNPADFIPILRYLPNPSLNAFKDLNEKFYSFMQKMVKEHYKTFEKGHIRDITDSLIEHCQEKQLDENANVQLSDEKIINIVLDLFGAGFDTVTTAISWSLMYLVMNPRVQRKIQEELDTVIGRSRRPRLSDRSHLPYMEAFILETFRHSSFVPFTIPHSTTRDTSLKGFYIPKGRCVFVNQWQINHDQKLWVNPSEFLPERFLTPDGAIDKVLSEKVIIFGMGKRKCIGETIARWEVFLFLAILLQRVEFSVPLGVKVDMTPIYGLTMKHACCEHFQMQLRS

Cc1occc(=O)c1O
outcome [1]: inactive | outcome [2]: inactive | outcome [3]: inactive | outcome [4]: inactive | outcome [5]: inactive | outcome [6]: inactive | outcome [7]: inactive | outcome [8]: inactive | outcome [9]: inactive | outcome [10]: inactive | outcome [11]: inactive | outcome [12]: inactive | outcome [13]: inactive

CC(=O)OCC(COC(C)=O)OC(C)=O
outcome [1]: inactive | outcome [2]: inactive | outcome [3]: inactive | outcome [4]: inactive | outcome [5]: inactive | outcome [6]: inactive | outcome [7]: inactive | outcome [14]: inactive | outcome [8]: inactive | outcome [9]: inactive | outcome [10]: inactive | outcome [11]: inactive | outcome [12]: inactive | outcome [13]: inactive | outcome [15]: inactive

CC1(C)C(=O)NC(=O)N1CO
outcome [1]: inactive | outcome [2]: inactive | outcome [3]: inactive | outcome [4]: inactive | outcome [5]: inactive | outcome [6]: inactive | outcome [7]: inactive | outcome [14]: inactive | outcome [8]: inactive | outcome [9]: inactive | outcome [10]: inactive | outcome [11]: inactive | outcome [12]: inactive | outcome [13]: inactive | outcome [16]: inactive

CN(C)CCCN(C)CCCN(C)C
outcome [1]: inactive | outcome [2]: inactive | outcome [3]: inactive | outcome [4]: inactive | outcome [5]: inactive | outcome [6]: inactive | outcome [7]: inactive | outcome [8]: inactive | outcome [9]: inactive | outcome [10]: inactive | outcome [11]: inactive | outcome [12]: inactive | outcome [13]: inactive

CCCCC(CC)CO (stereo not drawn)
outcome [1]: inactive | outcome [2]: inactive | outcome [3]: inactive | outcome [4]: inactive | outcome [5]: inactive | outcome [6]: inactive | outcome [7]: inactive | outcome [8]: inactive | outcome [9]: inactive | outcome [10]: inactive | outcome [11]: inactive | outcome [12]: inactive | outcome [13]: inactive

COc1ccc(C(=O)Nc2nc3ccccc3c(NCc3ccccc3)c2C#N)cc1
AC50 [1]: 3.97 µM (active) | outcome [2]: inactive | outcome [3]: inactive | AC50 [4]: 4.78 µM (active) | outcome [5]: inactive | outcome [6]: inactive | outcome [7]: inactive | outcome [8]: inactive | outcome [9]: inactive | outcome [10]: inactive | outcome [11]: inactive | AC50 [12]: 6.22 µM (active) | outcome [13]: inactive | outcome [17]: inactive

CC(COCC(C)OC(=O)c1ccccc1)OC(=O)c1ccccc1 (stereo not drawn)
outcome [1]: inactive | outcome [2]: inactive | outcome [3]: inactive | outcome [4]: inactive | outcome [5]: inactive | outcome [6]: inactive | outcome [7]: inactive | outcome [8]: inactive | outcome [9]: inactive | outcome [10]: inactive | outcome [11]: inactive | outcome [12]: inactive | outcome [13]: inactive | outcome [18]: inactive | AC50 [17]: 8.75 µM (active)
